The record followed here is PubChem BioAssay (Tox21).

Several values for one entry are separate records, joined by “and”; a condition that tells them apart may be missing. Identical values can stand only once. A number with no mark means an inactive call. Records with an inconclusive call do not appear. Activity calls are given as the source filed them. Unless noted, the call rests on the fitted dose curve; in most records, active means well fitted curve in the direction sought with a large enough effect in the repeat runs; inconclusive means weak or mixed curves; inactive means no such curve, though single readings can be large; an effect the other way counts as inactive or inconclusive.

Experiment [1] is described as follows: qHTS assay for small molecule agonists of the p53 signaling pathway (AID 651631; calls by dose curve; further: nearly all actives have a fitted effect of over 15% in size; further: potency means the concentration at half of the fitted maximal effect). The procedure, abridged: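 p53RE-bla HCT-116 cells; compounds 16 h, 37 °C; LiveBLAzer B/G FRET substrate 2 h RT; fluorescence intensity read-out, qHTS format.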
Experiment [2] can be described thus: qHTS assay for small molecule agonists of the p53 signaling pathway - cell viability (AID 651633; calls by dose curve; further: nearly all actives have a fitted effect of over 30% in size; further: potency means the concentration at half of the fitted maximal effect). The procedure, abridged: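 p53RE-bla cells were treated with compound for 16 hours at 37 C. Cytotoxicity was then measured as CellTiter-Glo luminescence after 30 min at room temperature.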
The nature of experiment [3]: qHTS assay for small molecules that induce genotoxicity in human embryonic kidney cells expressing luciferase-tagged ATAD5 - cell viability (AID 651634; calls by dose curve; further: nearly all actives have a fitted effect of over 25% in size; further: potency means the concentration at half of the fitted maximal effect). The method, boiled down: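 Seeding of 2,000 HEK293T ATAD5-luciferase cells per well preceded pin-tool compound transfer. Plates sat 15.5 hr at 37C under 5% CO2, then fluorescence was read after 30 min with CellTiter-Fluor.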

Experiment [4] is described as follows: qHTS assay for small molecule disruptors of the mitochondrial membrane potential - cell viability (AID 720634; calls by dose curve; further: nearly all actives have a fitted effect of over 20% in size; further: potency means the concentration at half of the fitted maximal effect). The procedure, abridged:
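Measuring cytotoxicity alongside mitochondrial potential, the screen quantified ATP by luminescence in HepG2 cells after 1 hr compound incubation and a 30 min room-temperature CellTiter-Glo step.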

The nature of experiment [5]: qHTS assay for small molecule disruptors of the mitochondrial membrane potential (AID 720635). Further: potency means the concentration at half of the fitted maximal effect. The method, boiled down: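 HepG2 cells exposed to compound 1 hr at 37C, then Mito-MPS dye 30 min. Ratio read of aggregate (540/590 nm) versus monomer (490/535 nm) fluorescence.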
A short description of experiment [6]: qHTS assay to test for compound auto fluorescence at 590 nm (red) in HepG2 cells (AID 720674). The method, boiled down: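 Fluorescence at 590 nm emission following 540 nm excitation was recorded from HepG2 wells one hour after compound transfer, with DMSO-only wells as vehicle and Rose Bengal sodium equivalency as the scale.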
Experiment [7] is described as follows: qHTS assay to test for compound auto fluorescence at 535 nm (green) in HepG2 cells (AID 720675).
Experiment [8] can be described thus: qHTS assay to test for compound auto fluorescence at 460 nm (blue) in HEK293 cells (AID 720678). The method, boiled down:
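Cells were seeded and left to adhere for 4-5 hr at 37C. Compounds were then pin-transferred. After an overnight incubation at 37C under 5% CO2, intrinsic fluorescence at 405/460 nm was measured and referenced to triamterene.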

Experiment [9] can be described thus: qHTS assay to test for compound auto fluorescence at 535 nm (green) in HEK293 cells (AID 720680).
Experiment [10] can be described thus: qHTS assay to test for compound auto fluorescence at 460 nm (blue) in HEK293 cell free culture (AID 720681). The procedure, abridged: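 Compounds were added to cell-free DMEM with 10% FBS and fluorescence read directly. The blue channel used 405 nm excitation and 460 nm emission, with triamterene as the reference fluorophore.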
Experiment [11] in a line: qHTS assay to test for compound auto fluorescence at 535 nm (green) in HEK293 cell free culture (AID 720682). The procedure, abridged: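 Cell-free medium (DMEM, 10% FBS) receives compound or DMSO by pintool. Plate read directly at Ex 485/Em 535 nm. Signal converted to fluorescein equivalency.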
Experiment [12] in a line: qHTS assay to test for compound auto fluorescence at 590 nm (red) in HEK293 cell free culture (AID 720683). The procedure, abridged:
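Cell-free wells of DMEM with 10% FBS received compound, and intrinsic fluorescence was read at excitation/emission 540/590 nm. Values expressed as equivalence to Rose Bengal sodium.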

The nature of experiment [13]: qHTS assay to test for compound auto fluorescence at 590 nm (red) in HepG2 cell free culture (AID 720684). The method, boiled down: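 Compounds are added to culture medium (MEM, 10% FBS) lacking cells, then fluorescence is read at excitation 540 nm, emission 590 nm, with Rose Bengal sodium as the equivalency standard.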
Experiment [14] is described as follows: qHTS assay to test for compound auto fluorescence at 460 nm (blue) in HepG2 cell free culture (AID 720685). The method, boiled down:
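Compound (23 nL) or DMSO pinned into cell-free MEM with 10% FBS; blue fluorescence read at 405/460 nm excitation/emission, expressed as auto-fluorescence equivalency to triamterene.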

Experiment [15] is described as follows: qHTS assay to test for compound auto fluorescence at 535 nm (green) in HepG2 cell free culture (AID 720686).
The nature of experiment [16]: qHTS assay to test for compound auto fluorescence at 460 nm (blue) in HepG2 cells (AID 720687). The procedure, abridged: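 HepG2 cells in MEM with 10% FBS, attached overnight at 37 C, were exposed to compound or DMSO for 1 hr at 37 C, 5% CO2. Blue fluorescence was read at 405/460 nm, with triamterene as reference fluorophore.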
Experiment [17] deals with Glucocorticoid receptor (Homo sapiens) (UniProt P04150). The experiment can be described thus: qHTS assay to identify small molecule agonists of the glucocorticoid receptor (GR) signaling pathway (AID 720691; active means well fitted activation curve with a large enough effect in the signal ratio in the repeat runs, not every such curve was filed as active; the % refers to the signal ratio). The method, boiled down: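 Reporter read-out: fluorescence intensity following 2 h room-temperature LiveBLAzer B/G FRET substrate loading. Prior step: GR-bla HeLa cells held 4 h, then treated 18 h at 37 C.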

Experiment [18] in a line: qHTS assay for small molecules that induce genotoxicity in human embryonic kidney cells expressing luciferase-tagged ATAD5 (AID 651632). Further: nearly all actives have a fitted effect of over 15% in size. Further: potency means the concentration at half of the fitted maximal effect. The procedure, abridged: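 Reporter cells (HEK293T) express luciferase-tagged ATAD5, a protein that accumulates after DNA damage. Treat 16 hr at 37C/5% CO2, add Amplite, wait 30 min at RT, and read luminescence.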
The nature of experiment [19]: qHTS assay to test for compound auto fluorescence at 590 nm (red) in HEK293 cells (AID 720679). The procedure, abridged: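 Each well held 2,000 HEK293 cells in medium containing 10% dialyzed FBS. Following 4-5 hr attachment at 37C, 23 nL test compound or DMSO was added; plates sat overnight, and red fluorescence (540/590nm) was recorded.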
For experiment [20], the target named is Glucocorticoid receptor (Homo sapiens) (UniProt P04150). As to the kind of experiment: qHTS assay to identify small molecule antagonists of the glucocorticoid receptor (GR) signaling pathway (AID 720692; active means well fitted inhibition curve with a large enough effect in the signal ratio in the repeat runs, not every such curve was filed as active; the % refers to the signal ratio). The procedure, abridged:
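Dexamethasone (5 nM final) stimulated a stably integrated GRE-beta-lactamase reporter in HeLa cells during 18 h co-incubation with compounds; signal was quantified as fluorescence intensity of B/G FRET substrate after 2 h.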
On the % scale 0 is the no-effect control and ±100 the full control effect.

Glucocorticoid receptor (Homo sapiens), sequence (P04150 whole entry, looked up): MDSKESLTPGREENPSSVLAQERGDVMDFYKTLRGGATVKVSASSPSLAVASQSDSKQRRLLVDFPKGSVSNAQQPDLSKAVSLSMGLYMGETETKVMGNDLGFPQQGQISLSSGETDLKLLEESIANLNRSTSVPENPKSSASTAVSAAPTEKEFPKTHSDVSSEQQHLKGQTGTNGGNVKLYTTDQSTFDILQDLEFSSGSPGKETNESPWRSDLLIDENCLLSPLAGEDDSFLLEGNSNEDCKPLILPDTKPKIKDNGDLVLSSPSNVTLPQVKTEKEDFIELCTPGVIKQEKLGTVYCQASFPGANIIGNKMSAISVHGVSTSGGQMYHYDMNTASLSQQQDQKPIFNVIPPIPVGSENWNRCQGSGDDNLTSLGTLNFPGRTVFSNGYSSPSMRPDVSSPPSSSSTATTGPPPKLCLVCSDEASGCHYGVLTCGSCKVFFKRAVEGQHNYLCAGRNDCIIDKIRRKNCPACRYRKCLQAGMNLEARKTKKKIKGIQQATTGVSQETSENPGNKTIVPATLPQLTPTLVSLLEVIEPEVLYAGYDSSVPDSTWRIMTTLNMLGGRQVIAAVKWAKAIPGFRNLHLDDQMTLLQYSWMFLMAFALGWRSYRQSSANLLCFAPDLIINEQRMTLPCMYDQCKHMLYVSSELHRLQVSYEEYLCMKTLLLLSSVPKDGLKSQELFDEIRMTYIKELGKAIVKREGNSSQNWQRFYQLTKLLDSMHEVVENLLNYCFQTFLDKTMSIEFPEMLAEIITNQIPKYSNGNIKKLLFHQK

As for `O=c1c(O)c(-c2ccc(O)cc2)oc2cc(O)cc(O)c12`, the Potency result in experiment [1], in [2], in experiment [3], in experiment [4], in experiment [8] and in experiment [10] was “inactive” each time. Also, the Potency entry in [14], in [16] and in experiment [17] was “inactive” throughout. The Potency in experiment [5] is 3.84 µM (active) and 328 nM (active). Also, the molecule was classed as inactive in experiment [6], in [7], in experiment [9], in experiment [11], in [12] and in experiment [13]. The outcome in experiment [15] was inactive.
For the molecule `CC(C)COCC(CN(Cc1ccccc1)c1ccccc1)N1CCCC1` (centres undefined), the Potency in experiment [1] is 13.3 µM (active); in experiment [2], 11.9 µM (active); in experiment [3], 9.44 µM (active). Moreover, the Potency entry in experiment [18], in [8], in experiment [10], in [14], in experiment [16] and in [17] was “inactive” throughout. In addition, the result in experiment [6], in experiment [7], in [19], in experiment [9], in experiment [13] and in experiment [15] was inactive.
For the molecule `Clc1cc(Cl)nc(Cl)n1`, the Potency entry in experiment [1], in experiment [2], in experiment [4], in experiment [5], in [8] and in experiment [10] was “inactive” throughout. The Potency result in [14] and in experiment [16] was “inactive” each time. Further, the result in [6], in [7], in experiment [19], in experiment [9], in experiment [11] and in experiment [13] was inactive. Moreover, the outcome in experiment [15] was inactive.
Consider `O=c1[nH]c2ccc(Cl)cc2o1`, for which the Potency entry in [1], in [18], in experiment [2], in [4], in experiment [8] and in experiment [10] was “inactive” each time. The Potency entry in experiment [14] and in experiment [16] was “inactive” each time. Besides, the call in experiment [6], in experiment [19], in experiment [9] and in [13] was inactive.
For `c1cc(N(CC2CO2)CC2CO2)ccc1Cc1ccc(N(CC2CO2)CC2CO2)cc1` (centres undefined), the Potency is 24.3 µM (active) in [1], 15.4 µM (active) in experiment [18], 48.6 µM (active) in [4] and 27.3 µM (active) in experiment [5]. Moreover, the Potency result in experiment [2], in experiment [8], in experiment [10], in experiment [14] and in experiment [16] was “inactive” in each case. Besides, the result in experiment [6], in experiment [7], in [19], in [9], in [12] and in [13] was inactive. In experiment [15], the call was inactive.
As for `COc1cc(N)c(Cl)cc1C(=O)NC1CCN(CCCOc2ccc(F)cc2)CC1OC` (centres undefined), the Potency result in experiment [1], in experiment [18], in experiment [2], in [4], in experiment [17] and in experiment [20] was “inactive” in each case. Moreover, the fluorescence, relative to Rose Bengal in [6] was 0.956% [at 18.6 µM]. The fluorescence, % of fluorescein control in experiment [7] was -0.0882% [at 18.6 µM]; in [15], -0.0661% [at 18.6 µM]. Further, the fluorescence, % of triamterene in experiment [8] is -0.493% [at 18.6 µM]. The fluorescence, % of fluorescent control in [19] is 0.102% [at 18.6 µM]; in experiment [10], -0.0155% [at 18.6 µM]; in experiment [12], 0.142% [at 18.6 µM]; in experiment [14], -0.0728% [at 18.6 µM]; in experiment [16], 0.156% [at 18.6 µM]. Moreover, the fluorescence, % of fluorescein in [9] was 0.0057% [at 18.6 µM]. Further, the activity change in [11] was 0.0082% [at 18.6 µM]. Moreover, the fluorescence, % of Rose Bengal in experiment [13] is -0.186% [at 18.6 µM].
As to `CCC1NC(=O)c2cc(S(N)(=O)=O)c(Cl)cc2N1` (centres undefined), the Potency result in experiment [1], in experiment [2], in [3], in experiment [4], in [17] and in experiment [20] was “inactive” in each case. For the same molecule, the fluorescence, % of fluorescein control in experiment [7] was 0.161% [at 18.6 µM]; in [15], 0.0837% [at 18.6 µM]. Also, the fluorescence, % of triamterene in experiment [8] was -0.286% [at 18.6 µM]. Also, the fluorescence, % of fluorescent control was -0.132% [at 18.6 µM] in experiment [19], -0.0955% [at 18.6 µM] in [10], -0.0342% [at 18.6 µM] in [14] and -0.0496% [at 18.6 µM] in experiment [16]. Moreover, the fluorescence, % of fluorescein in experiment [9] is -0.0959% [at 18.6 µM]. The activity change in experiment [11] is -0.178% [at 18.6 µM]. Further, the fluorescence, % of Rose Bengal in experiment [13] was -0.427% [at 18.6 µM].
